According to PubChem BioAssay (NCI):
Where “and” joins values, the source holds several entries; their conditions need not be identical. Identical values can stand only once. The panel holds about 79,000 compounds, 15% with a hit somewhere; the sample as a whole holds those more often. Calls of active or inactive are those of the source. Rule as the data show it: active = growth inhibition above about 70%; inactive = the rest.

How the values were obtained:
[1] = NCI Yeast Anticancer Drug Screen. Data for the rad50 strain (AID 155);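 also: 0% = growth of vehicle-only cultures of the same strain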; settings: S. cerevisiae rad50 strain growth inhibition, active compounds read high
Method in brief: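 Growth of the mutant yeast was measured after compound exposure and referenced to vehicle-treated cultures.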

[2] = NCI Yeast Anticancer Drug Screen. Data for the mec2-1 strain (AID 157); settings: S. cerevisiae mec2-1 strain, active compounds read high
Method in brief: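 Using mec2-1 yeast: add compound, measure growth, express inhibition versus vehicle-treated cultures.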

[3] = NCI Yeast Anticancer Drug Screen. Data for the sgs1 mgt1 strain (AID 161);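 also: 0% = growth of cultures given vehicle only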; settings: S. cerevisiae sgs1 mgt1 strain, active compounds read high
Method in brief: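 This yeast growth screen uses a strain with defined DNA-repair lesions; compound-treated growth is compared with vehicle-treated growth.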

[4] = NCI Yeast Anticancer Drug Screen. Data for the cln2 rad14 strain (AID 165);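 also: 0% = growth equal to vehicle treated cultures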; settings: S. cerevisiae cln2 rad14 strain, active compounds read high
Method in brief: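 Yeast strain cln2 rad14, bearing defects in cell cycle control and DNA repair, serves as the test system; values reflect growth inhibition compared with vehicle.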

[5] = NCI Yeast Anticancer Drug Screen. Data for the bub3 strain (AID 167); settings: S. cerevisiae bub3 mutant strain, active compounds read high
Method in brief: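 Whole-cell yeast assay. The mutant strain was incubated with compounds, and growth inhibition was determined by comparison with vehicle-treated cells.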

[6] = NCI Yeast Anticancer Drug Screen. Data for the mlh1 rad18 strain (AID 175); settings: S. cerevisiae mlh1 rad18 strain growth inhibition, active compounds read high
Method in brief: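 Steps: expose repair-defective yeast to compound; measure growth; express inhibition against vehicle-treated controls.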

[7] = NCI Yeast Anticancer Drug Screen. Data for the wt2 strain (AID 169);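 also: 0% = growth of vehicle-treated yeast cultures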; settings: S. cerevisiae wt2 strain growth inhibition, active compounds read high
Method in brief: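 Treated yeast vs. vehicle-treated yeast: growth inhibition determined.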

[8] = at 5.0 µM (retest, dose inferred, filed as 0.5)
[9] = at 50.0 µM (retest, dose inferred, filed as 5.0)

Measured: growth inhibition

C=C1CC2(CC(c3ccccc3C)OC(c3ccccc3C)C2)OC1=O (centres undefined)
active: [1]; [9] 85% | [1]; at 50.0 µM 77.7% | [2]; [9] 94% | [2]; at 50.0 µM 83.7% | [3]; [8] 76% | [3]; [9] 83% | [3]; at 50.0 µM 84.1% | [4]; [8] 83% | [4]; [9] 91% | [4]; at 50.0 µM 84% | [5]; [8] 74% | [5]; [9] 87% | [5]; at 50.0 µM 78.4% | [6]; [8] 80% | [6]; [9] 90%
inactive: [1]; [8] 54% | [2]; [8] 53%

O=NC1C(Br)C2CC1C1C(Cl)C(Cl)CC21 (centres undefined)
inactive: [1]; [8] 6% | [1]; [9] 10% | [1]; at 50.0 µM 58.7% | [2]; [8] 12% | [2]; [9] 13% | [2]; at 50.0 µM 29.9% | [3]; [8] -5% | [3]; [9] 6% | [4]; [8] -2% | [4]; [9] -7% | [4]; at 50.0 µM 44.1% | [5]; [8] 1% | [5]; [9] -6% | [5]; at 50.0 µM 10.1%
active: [3]; at 50.0 µM 76.8%

Cc1ccc(S(=O)(=O)NC2CCCCCCC2)cc1
active: [1]; [9] 96% | [1]; at 50.0 µM 77% | [2]; [9] 89% | [3]; at 50.0 µM 79% | [5]; [8] 97% | [5]; [9] 95% | [5]; at 50.0 µM 89.3% | [7]; at 100.0 µM 98% | [6]; [9] 99% | [6]; at 50.0 µM 82.8%
inactive: [1]; [8] 45% | [2]; [8] 30% | [2]; at 50.0 µM 64.2% | [3]; [8] 42% | [3]; [9] 16% | [4]; [8] 48% | [4]; [9] 46% | [4]; at 50.0 µM 60% | [7]; at 1.2 µM -4% | [7]; at 3.7 µM -17% | [7]; at 11.0 µM -23% | [7]; at 33.0 µM 23% | [6]; [8] 40%

CCCCCCCCC(Sc1n[nH]c(=O)[nH]c1=O)C(=O)OCC (centres undefined)
active: [1]; at 50.0 µM 85.5% | [2]; [9] 70% | [2]; at 50.0 µM 89.7% | [3]; at 50.0 µM 91.6% | [4]; [9] 88% | [4]; at 50.0 µM 84.8% | [5]; [9] 88% | [5]; at 50.0 µM 88.5%
inactive: [1]; [8] 4% | [1]; [9] 35% | [2]; [8] 1% | [3]; [8] 4% | [3]; [9] 29% | [4]; [8] 1% | [5]; [8] -4%

O=C(NNc1ccnc2cc(Cl)ccc12)/C(=C/c1ccc2c(c1)OCO2)NC(=O)c1ccccc1
inactive: [1]; [8] 12% | [2]; [8] -18% | [2]; [9] 46% | [3]; [8] -4% | [3]; [9] 47% | [4]; [8] 2% | [4]; [9] 64% | [5]; [8] -9% | [5]; at 50.0 µM 58.9%
active: [1]; [9] 71% | [1]; at 50.0 µM 90.7% | [2]; at 50.0 µM 77.3% | [3]; at 50.0 µM 86.8% | [4]; at 50.0 µM 79.7% | [5]; [9] 83%

Cc1nc(N=C(N)N)nc2ccc3ccccc3c12
inactive: [1]; [8] 39% | [1]; [9] 38% | [2]; [8] 43% | [2]; [9] 69% | [2]; at 50.0 µM 37.9% | [3]; [8] -13% | [3]; at 50.0 µM 64.7% | [4]; [8] 62% | [4]; at 50.0 µM 34.8% | [5]; [8] -14% | [5]; at 50.0 µM 63.9% | [7]; at 1.2 µM 6% | [7]; at 3.7 µM 12% | [7]; at 11.0 µM 0% | [7]; at 33.0 µM 30% | [6]; [8] 28% | [6]; [9] 34% | [6]; at 50.0 µM 69.6%
active: [1]; at 50.0 µM 80.8% | [3]; [9] 98% | [4]; [9] 99% | [5]; [9] 96% | [7]; at 100.0 µM 97%

Cc1c(C)c(CCl)c(C)c(C)c1CCl
inactive: [1]; [8] 53% | [3]; [8] 1% | [3]; [9] 43% | [4]; [8] 34% | [5]; [8] 14% | [5]; [9] 39% | [5]; at 50.0 µM 61.5% | [7]; at 1.2 µM 0% | [7]; at 3.7 µM 25% | [6]; [8] 66%
active: [1]; [9] 95% | [1]; at 50.0 µM 87.7% | [2]; [8] 71% | [2]; [9] 96% | [2]; at 50.0 µM 86% | [3]; at 50.0 µM 75.2% | [4]; [9] 84% | [4]; at 50.0 µM 72.5% | [7]; at 11.0 µM 71% | [7]; at 33.0 µM 82% | [7]; at 100.0 µM 83% | [6]; [9] 95% | [6]; at 50.0 µM 82%

Nc1cc2ccccc2cc1Br
inactive: [1]; [8] 43% | [2]; [8] 30% | [2]; [9] 62% | [2]; at 50.0 µM 42.9% | [3]; [8] 14% | [3]; [9] 26% | [4]; [8] 54% | [4]; [9] 44% | [4]; at 50.0 µM 41.6% | [5]; [8] 22% | [5]; [9] 52% | [7]; at 1.2 µM -13% | [7]; at 3.7 µM -17% | [7]; at 11.0 µM -17% | [7]; at 33.0 µM 12% | [6]; [8] 40% | [6]; at 50.0 µM 45%
active: [1]; [9] 73% | [1]; at 50.0 µM 81% | [3]; at 50.0 µM 71.8% | [5]; at 50.0 µM 74.7% | [7]; at 100.0 µM 97% | [6]; [9] 82%

O=C(/C=C/c1ccccn1)c1ccccc1
inactive: [1]; [8] 4% | [1]; [9] 59% | [1]; at 50.0 µM 9.35% and 16.2% | [2]; [8] -13% | [2]; [9] 28% | [2]; at 50.0 µM 40% and 16.4% | [3]; [8] -1% | [3]; [9] 56% | [3]; at 50.0 µM 44.7% and 24.4% | [4]; [8] 5% | [4]; [9] 11% | [4]; at 50.0 µM 7.2% and 26.9% | [5]; [8] -5% | [5]; [9] 23% | [5]; at 50.0 µM 47.2% and 39.9%
